# Source: PubChem BioAssay AID1962 (The Scripps Research Institute Molecular Screening Center, 2009)
# Among all 300,000 compounds or so, about 2,500 (0.83%) were called active. Shown is part of a subset that was picked to be rich in actives. Values without a mark were called inactive.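 How the source made its calls: active means inhibition above the mean of all tested compounds plus 3 SD, set per screening campaign (cut at about 24% in these data); inactive means the rest.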
# System: tRNA 2'-phosphotransferase TPT1 (Candida albicans SC5314)
# Experiment: Candida albicans TPT1 enzyme inhibitors, primary screen, biochemical, fluorescence polarization (AID 1962);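 further: plate controls were DMSO alone for no effect and ferristatin control at 100 nM for full effect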
# Conditions: recombinant caTPT1, FP RNA substrate dephosphorylation; at 5 µM; active compounds read high
row,Structure (SMILES),inhibition
1,CCOc1ccc2nc(/N=C/c3nc(-c4ccccc4)oc3O)sc2c1,46.7% (active)
2,Cc1c(C)n2c(SCC(=O)N3CCCC3)nnc2[nH]c1=O,0.57%
3,O=C(Nc1ccccc1N1CCCC1)c1ccc(F)c(S(=O)(=O)N2CCOCC2)c1,0.87%
4,CCOc1ccc2c(=O)c(-c3ccc4c(c3)OCCCO4)c(C)oc2c1,2.18%
5,CSC1=N/C(=C\C=C\c2cccs2)C(=O)S1,35.6% (active)
6,Cc1ccc(CNC(=O)c2cc(-c3ccccc3C)n(CC3CC(c4cccc([N+](=O)[O-])c4)=NO3)n2)cc1 (stereo not drawn),-1.39%
7,CC(C)NC(=O)c1ccc(Cl)cc1Cl,-0.44%
8,COc1ccc(C(C(=O)NC2CCCCC2)N(C(=O)Cc2c[nH]c3ccccc23)c2ccccc2)cc1OC (stereo not drawn),4.78%
9,Cn1cccc1/C=C1\SC(=S)N(NC(=O)c2ccc(Cl)cc2)C1=O,84.1% (active)
10,O=C(NC1CCCCC1)C1CCCN(S(=O)(=O)c2ccc(Br)s2)C1 (stereo not drawn),-22.4%
11,O=C(Nc1cc(-c2ccccc2)nn1-c1ccccc1F)c1ccc([N+](=O)[O-])cc1,1.59%
12,N#C/C(=C\c1ccc(-c2cccc([N+](=O)[O-])c2)o1)C(=O)NCCN1CCOCC1,0.6%
13,O=C1NCC(=O)N(Cc2ccccc2)/C1=C/c1ccccc1,1.04%
14,COCCN(C(=O)c1ccccc1F)c1c(N)n(Cc2ccccc2)c(=O)[nH]c1=O,1.87%
15,C=CCC1=C/C(=C\c2c(N)n3nc(CC(=O)N4CCOCC4)sc3nc2=O)C=C(OC)C1=O,37% (active)
16,CC1CCN(C(=O)c2ccc(CSc3ccc(Cl)cc3)cc2)CC1,-4.05%
17,COc1cc(N2CCCC2)c(OC)cc1/C=C(/C#N)c1cccc(Br)c1,103% (active)
18,COCCCNC(=O)Cn1c(=O)n(Cc2ccccc2Cl)c(=O)c2cc(OC)c(OC)cc21,1.46%
19,NS(=O)(=O)c1ccc(CNC(=O)c2cnccn2)cc1,-3.97%
20,CC(=O)N1N=C(c2ccncc2)OC1(Cc1ccccc1)Cc1ccccc1,-0.93%
21,O=C(NNC(=S)NC1CC2CCC1C2)c1ccc(Cl)cc1 (stereo not drawn),-4.71%

row,Structure (SMILES),inhibition
1,NS(=O)(=O)c1cccc(NC(=O)CN2CCCc3ccccc32)c1,14.5%
2,O=C(Nc1ccc2c(c1)CCC2)c1ccc(Br)s1,-6.11%
3,Nc1c(C(=O)c2cccs2)sc2nsc(SCCN3CCCCC3)c12,68.2% (active)
4,CNc1nc2c(C)cccn2c(=O)c1C=Nc1ccc(OC)cc1,1.1%
5,O=S(=O)(c1ccc(F)cc1)N1CCN(C(=S)NCc2ccco2)CC1,1.64%
6,Cc1ccn2c(c1)nc(=O)c1cc(S(=O)(=O)N3CCC(C)CC3)ccc12,0.45%
7,Cc1nn2c(=O)cc(COC(=O)c3ccc(NC(=O)C(C)(C)C)cc3)nc2s1,-2.53%
8,CCOC(=O)N1CCN(C(=O)CSc2nc(=O)n3cccc(C)c3n2)CC1,-1.52%
9,COC1(C2=NCCN2)COc2ccccc2O1 (stereo not drawn),-5.32%
10,Cn1ccc(=NC=C(C#N)C#N)c2ccccc21,25.3% (active)
11,C=CCn1c(SCc2cccc(F)c2)nc2cc(C(=O)N3CCC(C(N)=O)CC3)ccc2c1=O,-3.32%
12,O=C(N/N=C/c1cccnc1)c1cc2ccccc2cc1O,-1.97%
13,CCOc1cc(-c2noc(CCCC(=O)NC3CCCCC3)n2)ccc1OC,3.27%
14,CC(=O)c1cc(NC(=O)c2ccccc2)c(=O)oc1/C=C/N(C)C,110% (active)
15,COCC(=O)Nc1c(I)c(C(=O)NCC(O)CO)c(I)c(C(=O)N(C)CC(O)CO)c1I (stereo not drawn),1.86%
16,CN(C)/C=C1/Nc2ccccc2C1=O,-4.8%
17,CCOC(=O)c1sc(=S)n2c1[nH]c(=O)c1ccc(C(=O)OC)cc12,-1.57%
18,C#CCOCCOCCOCCNc1nc(N2CCN(C(=O)CCCCCCCCCCNC(=O)Cn3cc(CCCCCN)nn3)CC2)nc(N2CCN(C(=O)CCCCCCCCCCNC(=O)[C@H](CO)n3cc(CCCSC)nn3)CC2)n1,-0.6%
19,CCC(=C/c1sc2ccc3ccccc3c2[n+]1C)/C=C1\Sc2ccc3ccccc3c2N1C,92% (active)
20,CS(=O)(=O)C1=NN2C(=N)/C(=C\c3ccc(OCCOc4ccccc4)cc3)C(=O)N=C2S1,2.39%
21,CC(NC(=O)CC1SC(N)=NC1=O)c1ccccc1 (stereo not drawn),2.18%

row,Structure (SMILES),inhibition
1,Cc1ccc(Sc2ccncc2S(N)(=O)=O)cc1,0.2%
2,Cc1ccc(S(=O)(=O)N2[C@@H](c3ccccc3F)C(C(=O)O)=CC[C@H]2c2ccc(Cl)cc2)cc1,-4.36%
3,CN(C)c1ccc(-n2cccc2/C=C2/SC(=Nc3ccc(F)cc3)NC2=O)cc1,0.75%
4,Cc1cc(O)c(Sc2ccccc2)c(=O)o1,0.86%
5,CC(C(=O)Nc1ccc(F)c(F)c1F)N1CCCCCC1 (stereo not drawn),-0.32%
6,Cc1ccc(N2CCN(c3ccc([N+](=O)[O-])cn3)CC2)c(C)c1,-2.01%
7,Cc1cccc(COc2ccccc2/C=N/Nc2ccc([N+](=O)[O-])cc2)c1,92.1% (active)
8,Cc1ccc(S(=O)(=O)N(C)c2nc3ccccc3n3c(C(C)C)nnc23)cc1,49.9% (active)
9,COc1ccc(C(CCN(Cc2ccc(OC)c(OC)c2)C(=O)CCl)c2ccccc2)cc1 (stereo not drawn),2.12%
10,O=C1NN(c2ccccc2)C(=O)/C1=C/c1ccc(-c2cccc(C(=O)O)c2)o1,-6.86%
11,CCOc1cc(/C=C(\C#N)c2nc(-c3cccs3)c(NC(C)=O)s2)ccc1O,111% (active)
12,CCn1c(-c2cc(OC)ccc2OC)csc1=Nc1c(C)n(C)n(-c2ccccc2)c1=O,-1.13%
13,CC(C)(C)c1ccc(/C=C2\Oc3c(ccc(O)c3CN3CCN(CCO)CC3)C2=O)cc1,33.2% (active)
14,C#CCOCCOCCOCCNc1nc(N2CCN(C(=O)[C@H](CCCCN)n3cc(CCC(=O)O)nn3)CC2)nc(N2CCN(C(=O)[C@H](CCCCN)n3cc(CC(C)O)nn3)CC2)n1 (stereo partly drawn),-2.04%
15,CCOC(=O)c1c(NC(=O)NC(C)(C)C)sc2c1CCN(C)C2,2.5%
16,CN=C(c1ccccc1)c1c(C)cccc1C,-0.46%
17,C#CCOCCOCCOCCNc1nc(N2CCN(C(=O)CCCCCCCCCCNC(=O)[C@H](CCCCN)n3cc(C)nn3)CC2)nc(N2CCN(C(=O)CCCCCCCCCCNC(=O)[C@H](CO)n3cc(CCCSC)nn3)CC2)n1,0.52%
18,N#CC(C#N)=CN=c1ccn(Cc2ccc(Cl)cc2Cl)cc1,0.38%
19,CC(=O)Nc1ccc(S(=O)(=O)N(C)c2nc3ccccc3nc2Cl)cc1,-0.11%
20,COc1ccc2c(c1)CCNC2Cc1ccc(OC)c(O)c1 (stereo not drawn),-2.2%
21,Cn1c2ccccc2c2cc(/C=C(\NC(=O)c3ccccc3)C(=O)NCC(=O)O)ccc21,86.7% (active)
